An excerpt weighted towards active compounds, which were near 10% of everything screened.
NPR1 antag: antagonists of human natriuretic peptide receptor Npr1; 1.6% of 76,000 active; Potency, µM (series often up to 46.3 µM), actives largely listed as inhibitors; HEK293 hNpr1 GloSensor cGMP, ANP-stimulated luminescence; AID 1347048; calls by dose curve; also: nearly all actives have a fitted effect of over 60% in size
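Compound pre-incubated 30 min at room temperature on GloSensor-loaded HEK293 cells stably carrying hNpr1 and the pGS-40F cGMP biosensor. Stimulation uses hNppA at 0.1 nM final; luminescence is taken at baseline and 20 min post-agonist.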
FLuc inh-1: blocks purified firefly luciferase enzyme activity | Potency, µM (series often up to 115 µM), usual class: inhibitors | purified P. pyralis luciferase, luminescence, biochemical | 2.5% of 76,000 active | AID 1347043; also: nearly all actives have a fitted effect of over 65% in size
Target sequence (P08659 whole entry, looked up): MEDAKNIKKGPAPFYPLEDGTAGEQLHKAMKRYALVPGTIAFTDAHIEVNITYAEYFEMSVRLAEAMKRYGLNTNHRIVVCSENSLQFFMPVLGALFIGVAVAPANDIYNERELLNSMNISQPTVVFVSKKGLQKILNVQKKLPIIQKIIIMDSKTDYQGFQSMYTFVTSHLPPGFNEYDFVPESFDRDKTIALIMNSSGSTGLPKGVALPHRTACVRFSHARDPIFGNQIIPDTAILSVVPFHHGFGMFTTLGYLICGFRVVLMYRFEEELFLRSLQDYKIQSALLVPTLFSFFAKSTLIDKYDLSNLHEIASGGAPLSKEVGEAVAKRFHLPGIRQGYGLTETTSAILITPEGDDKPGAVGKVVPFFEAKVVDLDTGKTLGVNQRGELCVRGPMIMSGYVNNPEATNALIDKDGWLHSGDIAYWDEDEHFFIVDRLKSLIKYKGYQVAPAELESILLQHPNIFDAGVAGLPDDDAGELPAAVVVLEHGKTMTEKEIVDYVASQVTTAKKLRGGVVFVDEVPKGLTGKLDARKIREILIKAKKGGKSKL
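Purified P. pyralis luciferase (10nM final) in 50mM Tris acetate pH 7.5, 10mM Mg acetate, 0.01% Tween-20, 0.05% BSA with 10uM D-luciferin and 10uM ATP. Compounds titrated qHTS. Luminescence imaged on CCD.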
NIH3T3 tox: kills NIH 3T3 cells | NIH 3T3 viability, CellTiter-Glo ATP luminescence, 48-72 h | Potency, µM (highest dose often 96.7 µM), hits mostly inhibitors | 4.3% of 94,000 active | AID 1345082; also: nearly all actives have a fitted effect of over 55% in size
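Cytotoxicity was measured by CellTiter-Glo ATP luminescence after 48 or 72 h compound exposure at 37 °C. Mouse NIH 3T3 fibroblasts were seeded at 400 cells/well and dosed by 23 nL pin transfer.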
HEK293 tox: cytotoxic compounds in HEK 293 cells | HEK 293 viability, ATP luminescence (CellTiter-Glo), 48-72 h | Potency, µM (highest dose often 115 µM), actives largely listed as inhibitors | 6.6% of 94,000 active | AID 1345083; also: nearly all actives have a fitted effect of over 60% in size
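CellTiter-Glo luminescence (cellular ATP) was read after 48 or 72 hr of compound exposure at 37 degree Celsius. Cells were HEK 293 plated at 250 cells/well.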
GPT2 inh: blocks human glutamate pyruvate transaminase 2. AID 1671188. Potency, µM (series often up to 57.7 µM), most hits filed as inhibitors. Q8TD30. Recombinant GPT2, coupled pyruvate oxidase/HRP Amplex Red fluorescence. 0.25% of 100,000 active; also: nearly all actives have a fitted effect of over 60% in size
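Fluorescence read-out: pyruvate from GPT2 turnover coupled to pyruvate oxidase, HRP and Amplex Red (0.2mM ThPP, 0.2U/mL PO and HRP, 50uM Amplex final). Substrates 250uM a-KG, 2mM L-alanine; enzyme 10ng/uL; 30 min RT.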
FLuc SDR no ATP: firefly luciferase binding stabilization, ATP absent. Purified FLuc-C-HiBiT, Nano-Glo HiBiT luminescence, no ATP. Potency, µM (doses to about 32.7 µM), actives largely listed as activators. AID 1963318. shares compounds with FLuc inh-1. 7.8% of 1,300 active; also: nearly all actives have a fitted effect of over 55% in size
FLuc SDR ATP: firefly luciferase binding stabilization, ATP added | shares compounds with FLuc inh-1 | purified FLuc-C-HiBiT + ATP, HiBiT complementation luminescence | Potency, µM (doses to about 32.7 µM), most hits filed as activators | 8.7% of 1,300 active | AID 1963319;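 also: signal reports ligand binding via conformational change of the enzyme rather than luciferase catalysis; nearly all actives have a fitted effect of over 55% in size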
FLuc inh-2: inhibitors of firefly luciferase enzymatic activity | shares compounds with FLuc inh-1 | AID 1963320 | 42% of 1,300 active | Potency, µM (top dose mostly 32.7 µM), usual class: inhibitors | purified FLuc-C-HiBiT enzyme, luciferin luminescence; also: nearly all actives have a fitted effect of over 70% in size
Numbers stand for hits; - = inactive; ? = inconclusive; . = no result given; [ ] = another dose, or the depositor's remark. Unless noted, calls follow the shape of the dose curve; as a rule, active = well fitted curve in the direction sought with a large enough effect; inconclusive = small, poorly fitted or top-dose-only effect, or another doubt; inactive = no such curve, though single readings can be large; an effect the other way counts as inactive or inconclusive.

SMILES	NPR1 antag	FLuc inh-1	NIH3T3 tox	HEK293 tox	GPT2 inh	FLuc SDR no ATP	FLuc SDR ATP	FLuc inh-2
COc1ccc(-c2ccc3ncc(Nc4cc(F)cc(N5CCOCC5)c4)n3n2)cc1OC	-	8.91µM	17.8µM	?	?	-	-	?
CCc1[nH]c2c(CNC(=O)c3c(C)cc(C)n(C)c3=O)cc(F)cc2c1C	-	-	-	-	-	.	.	.
CN1CCN(CCCNC(=O)c2ccc(N3CC4CC(C3)[C@H]3CCCC(=O)N3C4)nc2)CC1 (some centres undefined)	-	-	-	-	-	.	.	.
COc1cccc(NC(=O)[C@@H]2C[C@@H](c3cccc(C(F)(F)F)c3)N(CC3CCOCC3)C2)c1	-	-	?	?	-	.	.	.
Cn1ncc2c(C(=O)NCc3cccc(Cl)c3)cc(-c3cccnc3)nc21	.	.	?	?	-	.	.	.
Cc1ccc(NC(=O)N2CCc3c(C(=O)NCc4ccco4)cccc32)cc1	1.12µM	0.0891µM	?	?	-	9.89µM	0.0785µM	0.0495µM
C=CCOC(=O)C1=C(C)N=C2SC=C(CC(=O)N3CCCC3)N2C1c1ccc(OC)cc1OC (centres undefined)	-	-	-	?	-	.	.	.
Cc1ccc2nc(-c3ccc(N)cc3)sc2c1S(=O)(=O)O	.	.	.	.	.	?	?	2.5µM
CC(=O)N1CCN([C@H]2CCN(C(=O)N(C)[C@H](C)c3cc(C(F)(F)F)cc(C(F)(F)F)c3)[C@@H](c3ccc(F)cc3C)C2)CC1	.	.	.	.	-	.	.	.
Cc1ncccc1C(=O)N[C@@H]1CN(c2ncccn2)C[C@H]1CO	-	-	-	-	-	.	.	.
Cc1cc(C#N)c(-c2ccccc2C(=O)N(C(C)C)C(C)C)nc1C	-	-	-	-	-	.	.	.
C[C@@H]1CC[C@]2(C(=O)O[C@@H]3O[C@H](CO)[C@@H](O)[C@H](O)[C@H]3O)CC[C@]3(C)C(=CCC4[C@@]5(C)C[C@@H](O)[C@H](O)[C@@](C)(C(=O)O[C@H]6[C@H](O)C[C@@]7(C)C(CC[C@]8(C)C7CC=C7[C@H]9[C@](C(=O)O[C@@H]%10O[C@H](CO)[C@@H](O)[C@H](O)[C@H]%10O)(CC[C@@H](C)[C@@]9(C)O)CC[C@]78C)[C@@]6(CO)C(=O)O)C5CC[C@]43C)[C@@H]2[C@]1(C)O (some centres undefined)	.	.	.	.	-[11.5 µM]	.	.	.
Cc1noc(C)c1Cn1cc2c3c(cccc31)[C@H](CC(C)C)N[C@H](C(=O)O)C2	-	-	?	-	-	.	.	.
CCC1=C(C(=O)OC)C(c2ccccc2)N2C(CC(=O)N(C)Cc3ccccc3)=CSC2=N1 (centres undefined)	-	-	?	?	-	.	.	.
COc1ccc(C(=O)COC(=O)CCCC(=O)Nc2ccc(C(C)=O)cc2)cc1	.	.	.	.	.	-	-	?
CN1C(=O)C(CC(=O)NCc2cccs2)Sc2ncccc21 (centres undefined)	-	-	-	-	-	.	.	.
O=C(COc1ccc(Cl)cc1)Nc1ccc(-c2nc3ccccc3s2)c(O)c1	.	.	.	.	.	-	-	-
C[C@]12CC[C@@H]3c4ccc(O)cc4CC[C@H]3[C@H]1CC[C@H]2O	.	.	.	.	-	.	.	.
COc1ccc(-c2cn3nc(SCC(=O)Nc4cc(C)cc(C)c4)ccc3n2)cc1	.	.	.	.	.	-	-	?
COCCNC(=O)c1nc(-c2cccc(C(F)(F)F)c2)c2ccccn12	-	-	?	?	-	.	.	.
CCOC(=O)C1CCCN(c2ncnc3c2cnn3-c2ccc(C)c(Cl)c2)C1 (centres undefined)	.	.	.	.	.	-	-	-
COc1ccc(Nc2cc3c(nc2OC)nc(CCc2ccccc2)n3C)cn1	-	6.3µM	?	?	-	-	-	?
CC(C)NC(=O)N1CCC(N2CC3CC(C2)[C@H]2CCCC(=O)N2C3)CC1 (some centres undefined)	-	-	-	-	-	.	.	.
Cc1ccc(-c2cc(C(=O)N3CCC(Cc4nncn4CC4CC4)CC3)c3ccccc3n2)cc1C	?	1.6µM	20µM	?	-	12µM	?	2µM
O=C(COc1ccc(Cl)cc1)Nc1ccc(O)c(-c2nc3ccccc3s2)c1	.	.	.	.	.	-	-	-
SMILES	NPR1 antag	FLuc inh-1	NIH3T3 tox	HEK293 tox	GPT2 inh	FLuc SDR no ATP	FLuc SDR ATP	FLuc inh-2
CSc1ccc(O[C@@H]2C=C(C(=O)N[C@@H](Cc3ccc(O)cc3)C(N)=O)C[C@@H](O)[C@H]2O)cc1C	-	-	-	-	-	.	.	.
Fc1ccccc1Nc1nc(-c2ccccc2)no1	4.5µM	0.4µM	?	?	?	?	?	0.7µM
COc1ccc(N2CCN(C(=O)c3noc(-c4ccc(C)cc4)n3)CC2)cc1	-	14µM	?	?	-	-	-	?
COc1ccc(-c2ccc(CN3CC(C)(NC(C)=O)C3)s2)cn1	.	.	.	.	.	-	-	?
CCOCC1(C)COc2ccc(C(=O)Nc3ccccc3)cc2N1 (centres undefined)	-	10µM	?	?	-	-	-	?
CCN1c2cc(C(=O)Nc3ccc4c(c3)OCCO4)ccc2C(=O)N2CCCCCC21 (centres undefined)	?	11µM	?	18µM	-	-	-	?
CCN1c2cc(C(=O)Nc3ccc4c(c3)OCCO4)ccc2C(=O)N2CCCC21 (centres undefined)	-	5µM	?	?	-	-	-	?
COc1ccc(C(=O)N2CCC(Cc3nc(C4CC4)n[nH]3)C2)cc1 (centres undefined)	-	-	?	-	-	.	.	.
COc1ccc(-c2cccc(C(=O)N3CCC(NC(=O)c4ccccc4OC)CC3)c2)nn1	.	.	-	28µM	.	.	.	.
OC[C@H]1O[C@@H](O[C@@H]2[C@@H](CO)O[C@](O)(CO)[C@H]2O)[C@H](O)[C@@H](O)[C@H]1O	.	.	.	.	-	.	.	.
N#Cc1c(-n2ncnc2-c2cccc(Cl)c2)sc2c1CCCCC2	.	.	.	.	.	-	?	2µM
COc1cccc(Nc2nc(-c3ccccc3)no2)c1	8.9µM	0.79µM	45µM	?	-	?	?	6.2µM
CNC(=O)c1cccc2c1CCN2C(=O)Nc1ccc(C)cc1	6.3µM	0.4µM	?	-	-	11µM	0.44µM	0.35µM
CC(=O)N1CCN(c2nc3c(s2)CC(C(=O)Nc2ccc(F)c(Cl)c2)CC3)CC1 (centres undefined)	?	-	20µM	7.94µM	-	.	.	.
COC1CCOC2(CCN(C(=O)Cc3ccccc3)CC2)C1 (centres undefined)	-	-	-	-	-	.	.	.
Oc1cc(-c2nc3ccccc3s2)cc2c1OCCN(Cc1cccn1-c1ccc(Cl)cn1)C2	.	.	.	.	.	-	-	-
COc1ccc2c(c1)CN(C1CC1)C(=O)CCN2CC(O)CC(F)(F)F (centres undefined)	.	.	?	-	.	.	.	.
COc1ccc(CNC(=O)c2noc(-c3ccc(F)cc3)n2)cc1OC	?	-	-	?	-	.	.	.
COC(=O)[C@@H]1C[C@H](NC(=O)CCCc2cccs2)CN1C	-	-	-	-	-	.	.	.
Cn1nc(-c2ccc3c(c2)OCCO3)nc1N1CCCCC1	?	3.98µM	?	-	-	?	?	9.89µM
Cc1ccc(C)c(-c2cc3c(=O)n(CCNC(=O)c4cccs4)ccn3n2)c1	-	?	?	?	-	.	.	.
CCOC(=O)C1(C)C=C(Nc2cccc(C(=O)O)c2)C(=O)N1c1ccccc1 (centres undefined)	.	.	.	.	.	-	?	?
Cc1cccc(CNC(=O)c2ccc3c(c2)N(C)C2CCCCCN2C3=O)c1 (centres undefined)	-	-	-	?	-	.	.	.
